We go through 26 compounds from PubChem BioAssay (NCATS).

In one test the test system is OV90. As to the kind of experiment: Primary qHTS to identify gynecologic anti-cancer compounds using libraries of approved drugs and bioactive compounds (AID 1345084). Further: nearly all actives have a fitted effect of over 55% in size. To be noted: Gynecologic cancer cell panel viability, ATPlite luminescence, 48 h; series mostly up to 57.5 µM. Summed up: (§1)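 In this quantitative HTS, cell killing is estimated from loss of ATP-dependent luciferase light. Cells see five compound concentrations over a 48 h exposure.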
For orientation: Quantitative high-throughput screening tests each substance at several concentrations.

A further test relates to PA-1. The test is described as above. To be noted: Gynecologic cancer cell panel viability, ATPlite luminescence, 48 h; series mostly up to 57.5 µM. In outline: as §1
Background: ATP-based viability assays read luminescence as a measure of living cells.

The next test relates to SKOV3. Described as above. To be noted: Gynecologic cancer cell panel viability, ATPlite luminescence, 48 h; series mostly up to 57.5 µM. In outline:
as §1

The test system of the next test is Tov-21-G. The test is described as above. Particulars: Gynecologic cancer cell panel viability, ATPlite luminescence, 48 h; series mostly up to 57.5 µM. In outline: as §1
Another test has as its system Tov112D. The test is described as above. To be noted: Gynecologic cancer cell panel viability, ATPlite luminescence, 48 h; series mostly up to 57.5 µM. In outline:
as §1

Test [1] in a line: Drug repurposing screens with cells derived from glioblastoma tumor samples (AID 1345199). Further: nearly all actives have a fitted effect of over 40% in size. On activity, negative = cell killing: on the % scale 0 is the no-effect control and ±100 the full control effect. Particulars: GBM patient neurospheres viability, ATP luminescence, 48 h. Summed up:
(§2)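 Four patient lines of CD133+ GBM neurospheres were screened at several concentrations; hits were retested in those lines plus three slower-growing GBM lines, using 48-hour treatment and ATP-based viability.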

A further test concerns astro. Described as above. To be noted: viability, ATP luminescence, 48 h; series mostly up to 45.9 µM. In outline:
as §2

Test [2] is described as follows: qHTS assay to identify inhibitors of the type 1 interferon - major histocompatibility complex class I in skeletal muscle: Counter screen cell viability and HiBit confirmation (AID 1347412). Further: nearly all actives have a fitted effect of over 60% in size. Particulars: iHSKM muscle cells + IFN-b, HiBiT or CellTiter-Glo, 24 h. In outline: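 Human myoblast knock-in line, 4.0 ng/ml IFN-beta stimulation, 24 h compound treatment. Endpoints: HiBiT lytic luminescence (HLA-B level) and CellTiter Glo (ATP). Dosing 12 concentrations, 3-fold steps, 46 uM highest final.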

Setting [3] is: at 45.9 µM (top of the series), tumour line B.
Where [4] appears, read: at 45.9 µM (top of the series), tumour line D.
[5] abbreviates: at 46.1 µM (top of the series), tumour line C.
Where [6] appears, read: at 20 µM (top of the series), tumour line C.
[7] abbreviates: at 21.2 µM (top of the series), tumour line B.
The mark [8] stands for this setting: at 21.2 µM (top of the series), tumour line D.

SMILES strings stand for the structures. Results filed as inconclusive are left out. Unmarked numbers belong to inactive results. Calls of active or inactive are those of the source. The call rests on the fitted dose curve; in most records, active means well fitted curve in the direction sought with a large enough effect; inconclusive means small, poorly fitted or top-dose-only effect, or another doubt; inactive means no such curve, though single readings can be large; an effect the other way counts as inactive or inconclusive.
Potency means the concentration at half of the fitted maximal effect.

For `CCCCCN(CCCCC)C(=O)C(CCC(=O)O)NC(=O)c1ccc(Cl)c(Cl)c1` (stereo not given), the Potency entry with OV90, with PA-1, in the test with SKOV3, in the test with Tov-21-G, in the test with Tov112D and with astro was “inactive” throughout. Further, the activity, negative = cell killing in test [1] (setting [3]) was -4.86%; in test [1] (setting [4]), -12.8%; in test [1] (setting [5]) it was -26.2%.

As for `C(=C\c1ccccc1)/CN1CCN(C(c2ccccc2)c2ccccc2)CC1`, the Potency result in the test with OV90, in the test with PA-1, in the test on Tov-21-G, in the test with Tov112D and in the test on astro was “inactive” throughout. The activity, negative = cell killing is -1.05% in test [1] (setting [6]), -13.5% in test [1] (setting [7]) and -14% in test [1] (setting [8]). In addition, the Potency in test [1] (tumour line A) is 7.08 µM (active).

With `Cc1nc2ccccn2c(=O)c1CCN1CCC(C(=O)c2ccc(F)cc2)CC1`, the Potency result in the test with OV90, with PA-1, with Tov-21-G, in the test with Tov112D and in the test with astro was “inactive” each time. Also, the activity, negative = cell killing in test [1] (setting [3]) was -22.2%. Moreover, in test [1] (tumour line A), the Potency is 6.31 µM (active).

With `CCn1ccnc1CC1COc2ccccc2O1` (stereo not given), the Potency entry in the test on OV90, in the test on PA-1, with SKOV3, in the test with Tov-21-G, in the test with Tov112D and in the test with astro was “inactive” in each case. The values for the activity, negative = cell killing in test [1] (setting [3]), in test [1] (setting [4]) and in test [1] (setting [5]) were -17.6%, -4.46% and -8.32%, respectively.

With `C[n+]1cc2c3c(ccc2c2ccc4cc5c(cc4c21)OCO5)OCO3`, the Potency with OV90 was 11.2 µM (active); in the test on PA-1 it was 5.01 µM (active); with SKOV3 it was 3.55 µM (active); in the test on Tov-21-G, 7.94 µM (active); with Tov112D it was 10 µM (active); in test [2] (HiBiT), 1.11 µM (active). Besides, the Potency in test [2] (Viability) was 2.22 µM (active).

For `CN(C)CCOC(=O)COc1ccc(Cl)cc1`, the Potency entry in the test on OV90, in the test with PA-1, in the test on Tov-21-G, in the test on Tov112D and in the test with astro was “inactive” in each case. The activity, negative = cell killing is -19.3% in test [1] (setting [6]), -11.3% in test [1] (setting [7]) and -14.6% in test [1] (setting [8]).

In the case of `CCN1CCc2nc(N)oc2CC1`, the Potency result in the test on OV90, in the test on PA-1, with Tov-21-G, in the test on Tov112D and in the test on astro was “inactive” throughout. The activity, negative = cell killing in test [1] (setting [3]) was -14.6%; in test [1] (setting [4]) it was -6.92%; in test [1] (setting [5]), -18.3%.

In the case of `CN(C)C/C=C(/c1ccc(Br)cc1)c1cccnc1`, the Potency result in the test with OV90, with PA-1, in the test with SKOV3, with Tov-21-G, with Tov112D and with astro was “inactive” in each case. The activity, negative = cell killing in test [1] (setting [3]) is -23%. For the same compound, the Potency in test [1] (tumour line A) was 31.6 µM (active).

Take `COCC(=O)O[C@]1(CCN(C)CCCc2nc3ccccc3[nH]2)CCc2cc(F)ccc2[C@@H]1C(C)C`: the Potency in the test on OV90 was 22.4 µM (active); in the test with astro, 10 µM (active). In addition, the Potency result with PA-1, in the test with Tov-21-G and with Tov112D was “inactive” each time.

In the case of `CCOC(=O)C1=C(C)NC(C)=C(C(=O)OC)C1c1cccc(Cl)c1Cl` (stereo not given), the Potency entry with OV90, in the test on PA-1, with SKOV3, in the test with Tov-21-G, in the test with Tov112D and in the test with astro was “inactive” throughout. Further, the activity, negative = cell killing in test [1] (setting [3]) was -16.5%. Also, the Potency in test [1] (tumour line A) is 12.6 µM (active).

As for `CCCNC(C)C(=O)Nc1ccccc1C` (stereo not given), the Potency entry with OV90, with PA-1, in the test on SKOV3, in the test on Tov-21-G, in the test on Tov112D and in the test with astro was “inactive” throughout. The activity, negative = cell killing is -20% in test [1] (setting [3]), -8.5% in test [1] (setting [4]) and -15.8% in test [1] (setting [5]).

`COC(=O)C1=C(C)NC(C)=C(C(=O)OC(C)(C)CN(C)CCC(c2ccccc2)c2ccccc2)C1c1cccc([N+](=O)[O-])c1` (stereo not given): the Potency entry in the test with OV90, in the test on PA-1, in the test with Tov-21-G and in the test with Tov112D was “inactive” in each case. In addition, the Potency in test [1] (tumour line A) is 2 µM (active); in test [1] (tumour line C) it was 5.8 µM (active); in test [1] (tumour line D), 5.01 µM (active).

In the case of `CCN(CC)CCCN(c1ccccc1)C1Cc2ccccc2C1`, the Potency result in the test with PA-1, in the test on Tov-21-G and in the test on Tov112D was “inactive” in each case.

`OCCN1CCN(CCCN2c3ccccc3C=Cc3ccccc32)CC1`: the Potency result in the test on PA-1, in the test with Tov-21-G and in the test with Tov112D was “inactive” in each case.

Take `O=C(CCCN1CCC(O)(c2cccc(C(F)(F)F)c2)CC1)c1ccc(F)cc1`: the Potency result with PA-1, in the test on SKOV3, in the test with Tov-21-G, in the test with Tov112D and in the test with astro was “inactive” in each case.

`NC(N)=NC(=O)Cc1c(Cl)cccc1Cl`: the Potency result with PA-1, in the test with SKOV3, in the test on Tov-21-G, in the test with Tov112D and in the test on astro was “inactive” each time. Further, the activity, negative = cell killing in test [1] (setting [5]) was -19.8%. The Potency in test [1] (tumour line A) is 5.62 µM (active).

Regarding `CN(C)CC/C=C1\c2ccccc2COc2ccccc21`, the Potency result with PA-1, in the test on SKOV3, in the test on Tov-21-G, in the test with Tov112D and in the test on astro was “inactive” in each case. Also, the activity, negative = cell killing in test [1] (setting [3]) is -27.9%; in test [1] (setting [5]) it was -1.82%. Moreover, the Potency in test [1] (tumour line A) was 14.1 µM (active).

Regarding `Cc1nc2sccn2c(=O)c1CCN1CCC(=C(c2ccc(F)cc2)c2ccc(F)cc2)CC1`, the Potency entry in the test with PA-1, in the test with SKOV3, in the test on Tov-21-G and in the test on Tov112D was “inactive” in each case.

In the case of `C[C@]12CCC(=O)C=C1CC[C@@H]1[C@@H]2C(=O)C[C@@]2(C)[C@H]1CC[C@]2(O)C(=O)CO`, the Potency entry in the test on OV90, in the test on SKOV3, in the test with Tov-21-G, with Tov112D and in the test on astro was “inactive” throughout. Also, the activity, negative = cell killing in test [1] (setting [3]) was -3.67%; in test [1] (setting [4]), -5.79%; in test [1] (at 46 µM (top of the series), tumour line A), -18.4%; in test [1] (setting [5]), 4.73%.

With `CNCCC(Oc1ccccc1OC)c1ccccc1` (stereo not given), the Potency result in the test on PA-1, in the test with SKOV3, with Tov-21-G, with Tov112D and with astro was “inactive” each time. Moreover, the activity, negative = cell killing in test [1] (setting [3]) is -10.4%; in test [1] (setting [4]) it was -19.1%; in test [1] (setting [5]) it was -16.2%. Moreover, the Potency in test [1] (tumour line A) was 12.6 µM (active).

Take `CN(C(=O)CCCOc1ccc2[nH]c(=O)ccc2c1)C1CCCCC1`: the Potency entry in the test on OV90, with Tov-21-G and with Tov112D was “inactive” in each case. Also, the activity, negative = cell killing in test [1] (setting [3]) is -16.8%. Moreover, the Potency in test [1] (tumour line A) is 11.2 µM (active).

Take `Fc1ccc(C(c2ccc(F)cc2)N2CCN(C/C=C/c3ccccc3)CC2)cc1`: the Potency result in the test with PA-1, in the test on SKOV3, in the test on Tov-21-G and with Tov112D was “inactive” throughout.

With `CCc1cccc(N(C)C(N)=Nc2cccc3ccccc23)c1`, the Potency result in the test with Tov-21-G was “inactive”.

In the case of `CN(C)CCCN1c2ccccc2Sc2ccccc21`, the Potency result in the test with PA-1, in the test with SKOV3, with Tov-21-G and in the test with Tov112D was “inactive” throughout. Further, the activity, negative = cell killing in test [1] (setting [6]) is -19.7%. The Potency in test [1] (tumour line A) is 12.6 µM (active); in test [1] (tumour line D), 10 µM (active).

Take `CNCCCN1c2ccccc2CCc2ccccc21`: the Potency entry with PA-1 and in the test with Tov-21-G was “inactive” each time. The activity, negative = cell killing in test [1] (setting [6]) is 14.5%. Further, the Potency in test [1] (tumour line A) is 8.91 µM (active).

With `OC(CCN1CCCCC1)(c1ccccc1)C1CCCCC1` (stereo not given), the Potency result in the test with PA-1, in the test on SKOV3, in the test on Tov-21-G, in the test with Tov112D and with astro was “inactive” in each case. The activity, negative = cell killing in test [1] (setting [3]) is -11.3%; in test [1] (setting [5]), -28%.
